# Compound activity (PubChem)
# DT40 TDP1 no CPT: qHTS for Inhibitors of human tyrosyl-DNA phosphodiesterase 1 (TDP1): qHTS in cells in absence of CPT; 15% of 420,000 active; Potency, µM (titrated, usually from 46.2 µM), for the others: at the top dose activity change, negative = growth inhibition, actives largely listed as inhibitors; DT40 Tdp1-/- hTDP1 cells, no CPT, ATP luminescence, 48 h; further: potency means the concentration at half of the fitted maximal effect; nearly all actives have a fitted effect of over 55% in size
#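 Luminescent ATP content (CellTiter-Glo) served as the growth readout. Knockout chicken DT40 cells expressing human TDP1 were exposed to compounds without camptothecin for a minimum 48 hr at 37 °C.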
# ELG1 repair inh: inhibitors of ELG1-dependent DNA repair in HEK293T cells | HEK293T ELG1-luciferase reporter, luminescence, 16 h; DNA damage induced by 5-fluorouridine | Potency, µM (series often up to 46.1 µM), for the others: at the highest dose activity change, negative = inhibition, most hits filed as inhibitors | 2.3% of 330,000 active | AID 504467; further: potency means the concentration at half of the fitted maximal effect; nearly all actives have a fitted effect of over 55% in size
#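 Overnight (16 hr) co-exposure of 2,000 cells/well to 5-fluorouridine and compound at 37 °C preceded detection. Luciferase was quantified via ONE-Glo luminescence; loss of signal denotes inhibition.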
# RORg inh: blocks mouse ROR gamma transcriptional activity | Drosophila S2 Gal4-RORgamma UAS-luciferase reporter, 20 h | P51450 | Potency, µM (series often up to 53.6 µM), for the others: top-dose activity change, negative = inhibition, actives largely listed as inhibitors | 5.4% of 310,000 active; further: potency means the concentration at half of the fitted maximal effect; nearly all actives have a fitted effect of over 60% in size
# Target sequence (P51450 whole entry, looked up, the tested form may be a part): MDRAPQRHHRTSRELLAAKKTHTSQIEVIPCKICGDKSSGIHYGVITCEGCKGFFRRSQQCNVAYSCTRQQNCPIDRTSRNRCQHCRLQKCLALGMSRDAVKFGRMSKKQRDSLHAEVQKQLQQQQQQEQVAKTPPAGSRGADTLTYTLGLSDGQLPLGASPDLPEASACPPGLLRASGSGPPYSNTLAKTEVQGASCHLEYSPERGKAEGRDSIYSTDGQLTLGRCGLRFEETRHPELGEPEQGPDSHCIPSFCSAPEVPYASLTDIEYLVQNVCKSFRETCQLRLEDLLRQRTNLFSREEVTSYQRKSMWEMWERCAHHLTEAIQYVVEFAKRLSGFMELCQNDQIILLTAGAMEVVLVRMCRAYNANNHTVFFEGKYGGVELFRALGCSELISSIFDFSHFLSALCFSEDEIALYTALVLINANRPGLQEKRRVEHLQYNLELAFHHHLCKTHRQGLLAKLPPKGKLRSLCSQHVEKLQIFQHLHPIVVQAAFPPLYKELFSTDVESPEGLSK
#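 Luminescence from a UAS-regulated Photinus luciferase reporter in stably transfected Drosophila Schneider cells is measured; decreased signal marks ROR gamma inhibition. Fusion expression is induced by 700 uM copper sulfate for 20 hr.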
# IL1B secr inh: blocks inflammasome-driven IL-1 beta release | AID 743279 | activity change, % at 57.5 µM | THP-1 LPS/ATP IL-1B secretion, AlphaLISA, 16 h; active compounds read low | 4.7% of 360,000 active; in the data active means activity change below about -50%; inconclusive means mostly about -30% to -49%
#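 THP-1 cells pretreated 1 hr with compounds (up to 57.5 uM final), then stimulated with LPS (250 ng/mL final) plus ATP (1.25 mM final); secreted IL-1B measured by AlphaLISA after 16 hr, decreased signal indicating inhibition.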
# Gal4-VP16 FLuc: inhibits Gal4-VP16 luciferase reporter, ROR gamma counter-screen; Drosophila S2 Gal4-VP16 UAS-luciferase, luminescence, 20 h; Potency, µM (doses to about 53.6 µM), for inactives: at the top dose activity, negative = inhibition, actives largely listed as inhibitors; 3.5% of 310,000 active; AID 2546;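 further: Gal4-VP16 expression switched on by copper sulfate through the metallothionein promoter; potency means the concentration at half of the fitted maximal effect; nearly all actives have a fitted effect of over 50% in size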
# DT40 TDP1 CPT: growth inhibition of DT40 Tdp1-/-;hTDP1 cells with camptothecin (screen for TDP1 inhibitors); chicken DT40 Tdp1-/-;hTDP1 cells + 20 nM CPT, ATP luminescence, 48 h; 12% of 420,000 active; AID 686979; Potency, µM (highest dose often 46.2 µM), for the others: at the highest dose activity change, negative = growth inhibition, actives largely listed as inhibitors; further: potency means the concentration at half of the fitted maximal effect; nearly all actives have a fitted effect of over 55% in size
#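 Chicken DT40 Tdp1-/- cells stably complemented with human TDP1 were seeded at 400 cells/well in medium containing 20 nM camptothecin, exposed to pin-transferred compounds, and grown at 37 °C for at least 48 hr. Viability was read as ATP luminescence.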
# * hit, by the source's call; ? = inconclusive; nt = no result given; [ ] = dose if it differs, or a comment. Only some compounds are listed: those with a hit (about 21% of all), similar ones and a draw of the others. Unless noted, the call rests on the fitted dose curve; in most records, active means well fitted curve in the direction sought with a large enough effect; inconclusive means small, poorly fitted or top-dose-only effect, or another doubt; inactive means no such curve, though single readings can be large; an effect the other way counts as inactive or inconclusive. On the % scale 0 is the no-effect control and ±100 the full control effect.
SMILES,DT40 TDP1 no CPT,ELG1 repair inh,RORg inh,IL1B secr inh,Gal4-VP16 FLuc,DT40 TDP1 CPT
CCOc1ccc(C2CC(=O)Nc3nc(SCc4ccccc4C)[nH]c(=O)c32)cc1OC (stereo not given),15µM*,nt,nt,nt,nt,?
Cc1ccc(NC(=O)c2c(C(F)(F)F)nn(C)c2SCc2ccc(Cl)cc2)cc1C,23µM*,2%,0.45µM*,-21,-1%,26µM*
CCn1c(COc2ccc(Cl)cc2)nnc1SCC(=O)Nc1ccc2c(c1)OCO2,?,-14%,-7%,-15,-6%,-11%
CC12CCC=CC1C(c1ccc(/C=C/c3ccccc3)cc1F)N(Cc1ccccc1)C2=O (stereo not given),nt,nt,12%,nt,-9%,nt
CN(C(=O)COC(=O)c1ccc(Br)c([N+](=O)[O-])c1)c1c(N)n(Cc2ccccc2)c(=O)[nH]c1=O,-25%,6%,nt,-12,nt,-1%
COc1ccc(NC(=O)N(C)C[C@H]2OCCCC[C@@H](C)Oc3ccc(N(C)C)cc3C(=O)N([C@H](C)CO)C[C@@H]2C)cc1,?,nt,nt,13,nt,-27%
Cn1c(CCN2CCN(c3ccccn3)CC2)nc2cc(NC(=O)COc3ccccc3)ccc21,26µM*,?,25%,-14,-16%,?
CCOC(=O)c1c(C)oc2nc(C)nc(NCC3CCN(Cc4ccccc4C)CC3)c12,-2%,nt,nt,nt,nt,-11%
CCOC(=O)c1nc2sc3c(c2c(=O)n1C(C)C(=O)OCC)CCCC3 (stereo not given),?,?,-9%,?,0%,10µM*
Cn1c(=O)c2c(-c3ccccc3)n(-c3ccccc3)cc2n(C)c1=O,4.6µM*,nt,nt,22,nt,3.7µM*
COc1ccc(-n2nc(C(=O)N3CCN(c4ccccc4OC)CC3)c3c4ccccc4n(C)c3c2=O)cc1Cl,-25%,nt,nt,nt,nt,-19%
CC(C)c1ccc(S(=O)(=O)c2nnn3c2nc(N2CCN(C)CC2)c2sccc23)cc1,?,nt,nt,nt,nt,16µM*
FC(F)Oc1ccc(-c2csc(=Nc3cccnc3)n2CC2CCCO2)cc1 (stereo not given),13µM*,?,34%,-3,-5%,15µM*
C=CCOC(=O)NC(CC(=Nc1ccc(OC)cc1)C(=O)OC)c1ccccc1 (stereo not given),nt,nt,34%,nt,0%,nt
CCOC(=O)COc1c(OC)cc(Cl)cc1C1Nc2ccccc2C(=O)N1c1cccc(C)c1 (stereo not given),26µM*,-2%,26%,-11,-12%,?
CN1CCN(C(=O)c2ccc3c(c2)N(Cc2c(F)cccc2Cl)C(=O)c2ccccc2S3)CC1,23µM*,nt,nt,nt,nt,?
CCCCNCc1cc(Br)c(OCC(=O)NCc2ccccc2)c(OC)c1,?,-2%,3%,-26,4%,-19%
Cc1oc2ncnc(N3CCCCC3)c2c1C(=O)N1CCN(c2ccc(Cl)cc2)CC1,?,nt,nt,nt,nt,-19%
COc1ccc(CN2CCC[C@]3(N[C@H](c4ccccc4)[C@@H]4C(=O)N(Cc5ccccc5)C(=O)[C@@H]43)C2=O)cc1,18µM*,nt,nt,-3,nt,?
COc1ccc(OC)c(/C=C(\NC(=O)c2ccccc2)C(=O)N/N=C/c2ccc(C)s2)c1,-28%,-12%,?,?,?,?
COc1cc2c(cc1OC)C(COc1cc(C)cc(C)c1)N(C(=O)C(C)(C)C)CC2 (stereo not given),26µM*,nt,nt,nt,nt,?
COc1ccc2cc(C(N)=O)c(=Nc3ccccc3)oc2c1,15µM*,?,16%,-24,-4%,?
O=C1c2ccccc2C(=O)N1CCC1=CCCCC1,-21%,?,0%,11,-3%,?
O=C(NCC1CCCO1)NC12CC3CC(CC(C3)C1)C2 (stereo not given),-7%,7%,8%,15,5%,-12%
COc1cc(NC(=O)NCCn2nnc3cc(S(=O)(=O)N(C)C)ccc32)cc(OC)c1,-3%,nt,nt,nt,nt,-24%
SMILES,DT40 TDP1 no CPT,ELG1 repair inh,RORg inh,IL1B secr inh,Gal4-VP16 FLuc,DT40 TDP1 CPT
Cc1ccc(S(=O)(=O)N2CCCCC2)cc1NC(=O)CSc1nccn1C,-13%,4%,1%,0,4%,19%
O=C(NC1CCCCC1)C1CCN(S(=O)(=O)c2cccc3nonc23)CC1,10%,1%,-35%,4,-1%,-1%
COc1ccc(-c2ccc(SCC(=O)NCc3ccco3)nn2)cc1,-3%,?,-12%[10 µM],-11,-1%,-20%
Clc1cccc(Nc2ncnc3c2cnn3-c2ccccc2)c1,?,-20%,10µM*,-11,22µM*,?
COc1ccc(CNC(=O)Cn2c(=O)oc3cc(S(=O)(=O)N4CCCCCC4)ccc32)cc1,16µM*,nt,nt,nt,nt,13µM*
CCCc1ccc(C(=O)NNc2cc(Cl)ccc2Cl)cc1,23µM*,16%,11%,?,5%,?
COc1cccc(-c2cc(C(=O)N3CCOCC3)no2)c1,-13%,?,?,-2,?,0%
COC(=O)c1ccc(Cl)cc1NC(=O)N(Cc1ccc(C)o1)C1CCN(C(C)=O)CC1,15µM*,nt,nt,nt,nt,?
Cc1cccnc1C(NC(=O)C1CCN(CCOc2ccc(Cl)cc2Cl)CC1)c1ccc(Cl)cc1 (stereo not given),7.3µM*,nt,nt,?,nt,12µM*
O=P(O)(O)O[C@@H]1[C@H](O)[C@H](O)[C@@H](OP(=O)(O)O)[C@H](OP(=O)(O)O)[C@H]1O,nt,nt,-7%,nt,2%,nt
COCCCNC(=O)Cc1ccc(S(=O)(=O)N2CCOCC2)s1,-3%,?,nt,15,nt,-2%
COc1ccc([C@H]2CC(=O)C[C@@H](CCn3cc(C)nn3)O2)cc1,-14%,nt,nt,43,nt,1%
CN1CCN(C(=O)CCCOc2ccc(Cl)cc2Cl)CC1,-24%,17%,33%,-17,-3%,-25%
CCOc1ccc(-n2c(SCC(=O)Nc3ccc(Br)cc3)nc3n[nH]c(C)c3c2=N)cc1,7.3µM*,43%,?,-1,?,13µM*
O=C(O)c1ccccc1N/N=C/C1=C(N2CCOCC2)C(=C\c2ccccc2)/CC1,12µM*,?,?,17,-1%,21µM*
O=c1c2c(nc3c(-c4cccc(Br)c4)c[nH]n13)CCCC2,-103%,?,2.5µM*,-15,3.2µM*,16µM*
CC(=O)NC(=S)Nc1cccc([N+](=O)[O-])c1,-21%,6%,?,-30,16%,14%
CCOC(=O)C1CCCN(S(=O)(=O)c2ccc3c4c2CC(=O)N4CC(C)S3)C1 (stereo not given),18µM*,-18%,7%,16,0%,?
COc1ccc(C=C(c2nc3ccccc3s2)c2nc3ccccc3s2)cc1O,21µM*,-22%,19%,-98*,1%,?
Cc1ccc(C)c(NC(=O)C2CCN(c3nn4c(=O)cc(C)nc4s3)CC2)c1,0%,nt,nt,nt,nt,-15%
Cc1cccc(C(=O)N2CCc3cc(CNC(=O)COc4ccc(Cl)cc4)ccc32)c1,-20%,nt,nt,nt,nt,-28%
FC(F)(F)c1ccccc1-c1cc(NCCN2CCOCC2)ncn1,-1%,nt,19%,nt,8%,-4%
